Targets with a hit are over-represented here; the source holds about 7,900 in all. About 0.6% of all pairs of compound and target were hits.

The values that follow come from the supplement of paper PMC10849652.

Common to all, as to assay: log2 fold change, soluble protein after heating vs DMSO (PISA); higher = thermal stabilisation; K562 cells, 10 uM, 30 min; active = over 0.2 and 3.5 SD of the protein, either way, in both replicates (recomputed)
Compound in assay [1]: C1=CC=C(C=C1)[C@H](COC2=CC3=C(C=C2)NC(=O)N3)NC(=O)C4=CC=CN(C4=O)CC5=CC(=C(C=C5)F)F
The gist of the method: (§1)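 Values are thermal stability changes relative to control samples and are taken from duplicates. They are stated as log2 fold changes. Before quantification by TMTpro 16plex LC-MS/MS with equalised channel sums, K562 cells at 2×10^6 cells/mL were treated with 10 μM compound for 30 min, heated in aliquots for 3 min across 48°C-58°C, pooled, extracted in PBS with 0.5% NP-40 at 4°C, and centrifuged at 21,000xg for 90 min to give the soluble supernatant.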

Compound in assay [2]: CC1=C(SC2=C1C(=N[C@H](C3=NN=C(N32)C)CC(=O)N)C4=CC=C(C=C4)Cl)C
A digest of the protocol:
as §1

Compound in assay [3]: CC1=C2C(=CC=C1)N=C(N(C2=O)C3=CC=CC=C3C)CN4C=NC5=C(N=CN=C54)N
A digest of the protocol:
as §1

Compound in assay [4]: Cc1sc2c(c1C)C(c1ccc(Cl)cc1)=N[C@@H](CC(=O)OC(C)(C)C)c1nnc(C)n1-2
A digest of the protocol:
as §1

Compound in assay [5]: c1ccc([C@@H]2C[C@H]2NC2CCNCC2)cc1
The gist of the method: as §1

Chain of UniProt Q8WUI4 (Q8WUI4 whole entry, looked up): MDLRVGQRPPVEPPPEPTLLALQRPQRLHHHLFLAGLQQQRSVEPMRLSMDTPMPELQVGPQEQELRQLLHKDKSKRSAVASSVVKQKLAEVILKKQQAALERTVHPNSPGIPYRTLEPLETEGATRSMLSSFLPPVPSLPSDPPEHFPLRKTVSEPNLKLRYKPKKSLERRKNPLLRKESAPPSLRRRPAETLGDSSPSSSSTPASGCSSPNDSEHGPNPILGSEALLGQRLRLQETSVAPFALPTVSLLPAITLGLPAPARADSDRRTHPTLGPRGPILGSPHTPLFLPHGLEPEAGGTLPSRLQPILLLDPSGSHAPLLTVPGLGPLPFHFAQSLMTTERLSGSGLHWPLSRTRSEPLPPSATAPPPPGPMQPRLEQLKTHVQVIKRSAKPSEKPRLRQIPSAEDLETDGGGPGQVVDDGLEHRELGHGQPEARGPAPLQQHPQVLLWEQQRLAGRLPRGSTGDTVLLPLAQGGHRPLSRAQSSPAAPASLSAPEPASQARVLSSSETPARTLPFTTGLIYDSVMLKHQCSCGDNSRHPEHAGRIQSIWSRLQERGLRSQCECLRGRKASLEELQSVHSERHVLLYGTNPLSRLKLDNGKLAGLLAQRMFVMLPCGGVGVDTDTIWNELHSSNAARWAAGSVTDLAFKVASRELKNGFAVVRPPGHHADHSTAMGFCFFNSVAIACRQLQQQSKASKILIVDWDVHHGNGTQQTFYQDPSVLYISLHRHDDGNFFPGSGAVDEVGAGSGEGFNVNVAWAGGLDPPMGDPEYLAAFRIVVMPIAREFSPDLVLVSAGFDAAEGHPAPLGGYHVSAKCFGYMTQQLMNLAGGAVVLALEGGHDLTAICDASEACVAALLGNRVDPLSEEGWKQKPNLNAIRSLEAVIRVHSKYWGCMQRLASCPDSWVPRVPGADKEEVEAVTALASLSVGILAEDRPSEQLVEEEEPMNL
Chain of UniProt P50213 (P50213 whole entry, looked up): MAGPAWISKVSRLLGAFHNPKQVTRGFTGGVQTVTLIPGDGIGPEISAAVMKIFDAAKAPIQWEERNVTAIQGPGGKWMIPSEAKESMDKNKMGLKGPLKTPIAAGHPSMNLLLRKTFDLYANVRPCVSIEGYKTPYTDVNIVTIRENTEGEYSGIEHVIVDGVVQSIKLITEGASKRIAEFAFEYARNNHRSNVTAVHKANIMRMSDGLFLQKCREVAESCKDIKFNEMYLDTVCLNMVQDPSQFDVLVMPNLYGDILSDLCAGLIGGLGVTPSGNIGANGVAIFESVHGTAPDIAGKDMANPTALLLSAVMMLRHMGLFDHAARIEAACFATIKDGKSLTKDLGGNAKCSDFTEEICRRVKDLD
Chain of UniProt Q92664 (Q92664 whole entry, looked up): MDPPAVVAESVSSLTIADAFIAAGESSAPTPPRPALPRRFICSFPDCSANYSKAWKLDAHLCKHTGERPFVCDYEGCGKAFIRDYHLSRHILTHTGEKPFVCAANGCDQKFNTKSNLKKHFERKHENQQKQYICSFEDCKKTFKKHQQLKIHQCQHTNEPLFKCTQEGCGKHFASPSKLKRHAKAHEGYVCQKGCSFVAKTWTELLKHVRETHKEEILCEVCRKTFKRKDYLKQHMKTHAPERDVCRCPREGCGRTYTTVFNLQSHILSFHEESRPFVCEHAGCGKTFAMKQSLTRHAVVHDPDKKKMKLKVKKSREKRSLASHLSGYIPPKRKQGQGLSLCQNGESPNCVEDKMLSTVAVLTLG
Chain of UniProt P15976 (P15976 whole entry, looked up): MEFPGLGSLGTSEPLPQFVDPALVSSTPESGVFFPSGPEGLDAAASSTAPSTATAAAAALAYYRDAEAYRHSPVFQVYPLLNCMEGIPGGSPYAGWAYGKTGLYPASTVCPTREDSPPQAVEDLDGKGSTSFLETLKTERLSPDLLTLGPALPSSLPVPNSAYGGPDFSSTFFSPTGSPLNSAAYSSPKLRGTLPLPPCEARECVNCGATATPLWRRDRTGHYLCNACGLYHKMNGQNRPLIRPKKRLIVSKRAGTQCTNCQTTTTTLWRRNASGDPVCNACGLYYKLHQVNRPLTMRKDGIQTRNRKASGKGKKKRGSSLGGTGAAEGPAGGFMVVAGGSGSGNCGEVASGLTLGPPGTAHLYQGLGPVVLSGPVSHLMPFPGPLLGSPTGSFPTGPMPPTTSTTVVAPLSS
Chain of UniProt Q9BTY2 (Q9BTY2 whole entry, looked up): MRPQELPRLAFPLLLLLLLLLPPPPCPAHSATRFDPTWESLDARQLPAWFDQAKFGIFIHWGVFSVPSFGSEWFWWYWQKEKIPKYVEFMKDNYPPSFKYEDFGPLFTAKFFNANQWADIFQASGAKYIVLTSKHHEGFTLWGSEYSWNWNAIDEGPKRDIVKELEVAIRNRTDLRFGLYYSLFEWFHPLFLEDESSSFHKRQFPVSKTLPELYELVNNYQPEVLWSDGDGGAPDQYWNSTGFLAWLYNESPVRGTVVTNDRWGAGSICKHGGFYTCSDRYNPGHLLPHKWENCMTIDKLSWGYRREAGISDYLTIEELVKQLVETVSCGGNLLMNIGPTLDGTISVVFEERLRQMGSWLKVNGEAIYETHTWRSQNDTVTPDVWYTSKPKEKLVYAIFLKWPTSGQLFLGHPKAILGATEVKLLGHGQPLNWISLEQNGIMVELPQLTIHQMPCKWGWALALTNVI
Chain of UniProt Q9NVI1 (Q9NVI1 whole entry, looked up): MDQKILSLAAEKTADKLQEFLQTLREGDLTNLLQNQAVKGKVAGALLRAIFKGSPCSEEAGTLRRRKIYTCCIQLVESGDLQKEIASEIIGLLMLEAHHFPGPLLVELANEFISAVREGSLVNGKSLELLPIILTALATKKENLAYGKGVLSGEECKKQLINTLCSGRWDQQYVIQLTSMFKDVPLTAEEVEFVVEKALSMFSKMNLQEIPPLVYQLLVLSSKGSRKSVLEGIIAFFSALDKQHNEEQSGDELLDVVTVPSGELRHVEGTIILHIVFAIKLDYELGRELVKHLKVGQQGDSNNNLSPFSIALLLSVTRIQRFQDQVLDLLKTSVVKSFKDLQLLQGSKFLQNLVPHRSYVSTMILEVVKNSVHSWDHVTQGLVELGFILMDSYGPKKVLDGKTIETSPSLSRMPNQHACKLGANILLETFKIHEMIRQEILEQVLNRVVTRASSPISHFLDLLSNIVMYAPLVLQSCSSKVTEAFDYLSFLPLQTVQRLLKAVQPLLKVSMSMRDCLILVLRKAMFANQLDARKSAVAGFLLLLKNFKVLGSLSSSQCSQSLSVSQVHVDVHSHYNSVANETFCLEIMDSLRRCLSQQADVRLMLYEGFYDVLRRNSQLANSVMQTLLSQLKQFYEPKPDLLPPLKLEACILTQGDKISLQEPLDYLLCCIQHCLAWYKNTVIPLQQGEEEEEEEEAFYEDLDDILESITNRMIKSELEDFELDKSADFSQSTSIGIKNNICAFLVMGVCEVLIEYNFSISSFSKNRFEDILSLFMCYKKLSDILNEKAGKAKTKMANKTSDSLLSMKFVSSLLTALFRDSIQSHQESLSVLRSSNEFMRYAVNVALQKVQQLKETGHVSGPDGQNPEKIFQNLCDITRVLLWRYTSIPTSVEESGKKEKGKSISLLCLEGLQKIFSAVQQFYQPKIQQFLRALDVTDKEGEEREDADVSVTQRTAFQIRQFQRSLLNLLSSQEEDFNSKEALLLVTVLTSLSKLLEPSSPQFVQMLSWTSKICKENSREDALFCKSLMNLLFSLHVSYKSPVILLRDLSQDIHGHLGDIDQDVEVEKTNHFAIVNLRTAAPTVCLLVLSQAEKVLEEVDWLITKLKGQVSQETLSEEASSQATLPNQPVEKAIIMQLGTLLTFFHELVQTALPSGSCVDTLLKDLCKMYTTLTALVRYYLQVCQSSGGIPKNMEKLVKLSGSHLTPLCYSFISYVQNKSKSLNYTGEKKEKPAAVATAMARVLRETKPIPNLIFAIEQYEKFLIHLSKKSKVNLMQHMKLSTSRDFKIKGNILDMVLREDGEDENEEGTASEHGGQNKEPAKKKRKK
Chain of UniProt Q00688 (Q00688 whole entry, looked up): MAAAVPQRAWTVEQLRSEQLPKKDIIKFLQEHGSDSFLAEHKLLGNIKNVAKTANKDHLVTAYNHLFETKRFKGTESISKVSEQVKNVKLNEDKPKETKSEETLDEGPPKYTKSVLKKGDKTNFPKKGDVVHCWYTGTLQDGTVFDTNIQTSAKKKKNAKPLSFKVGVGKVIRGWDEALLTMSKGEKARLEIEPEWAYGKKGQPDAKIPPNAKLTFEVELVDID
Chain of UniProt P04066 (P04066 whole entry, looked up): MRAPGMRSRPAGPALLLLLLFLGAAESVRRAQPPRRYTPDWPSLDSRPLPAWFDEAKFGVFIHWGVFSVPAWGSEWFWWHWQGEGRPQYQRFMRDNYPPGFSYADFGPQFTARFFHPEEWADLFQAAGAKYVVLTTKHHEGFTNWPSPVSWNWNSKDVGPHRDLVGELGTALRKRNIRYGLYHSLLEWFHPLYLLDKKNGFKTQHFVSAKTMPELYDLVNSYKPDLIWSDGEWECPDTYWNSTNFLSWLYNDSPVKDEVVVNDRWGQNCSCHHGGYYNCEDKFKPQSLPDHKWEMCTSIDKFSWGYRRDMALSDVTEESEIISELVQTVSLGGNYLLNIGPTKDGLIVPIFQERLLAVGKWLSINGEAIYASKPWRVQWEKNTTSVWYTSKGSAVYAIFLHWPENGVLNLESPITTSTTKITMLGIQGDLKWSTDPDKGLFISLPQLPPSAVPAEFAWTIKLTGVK
Chain of UniProt Q13889 (Q13889 whole entry, looked up): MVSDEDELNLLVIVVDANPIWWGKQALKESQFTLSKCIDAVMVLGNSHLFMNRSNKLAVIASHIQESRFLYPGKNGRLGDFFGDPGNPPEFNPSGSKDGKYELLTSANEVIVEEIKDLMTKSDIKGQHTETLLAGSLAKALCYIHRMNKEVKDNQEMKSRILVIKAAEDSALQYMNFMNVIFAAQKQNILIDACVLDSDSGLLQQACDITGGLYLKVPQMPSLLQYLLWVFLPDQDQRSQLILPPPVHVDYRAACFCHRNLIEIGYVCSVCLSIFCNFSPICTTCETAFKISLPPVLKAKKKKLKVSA

Take FKBP3 (UniProt Q00688): the log2 fold change was 0.014 (inactive) in assay [1]; 0.003 (inactive) in assay [2]; 0.01 (inactive) in assay [3]; 0.011 (inactive) in assay [4]; -0.016 (inactive) in assay [5].
GTF2E2 (UniProt P29084): the log2 fold change is -0.009 (inactive) in assay [1]; 0.043 (inactive) in assay [2]; 0.126 (inactive) in assay [3]; -0.058 (inactive) in assay [4]; 0.012 (inactive) in assay [5].
The matching figures for FUCA2 (UniProt Q9BTY2): 0.055 (inactive), -0.004 (inactive), 0.005 (inactive), 0.034 (inactive) and 0.006 (inactive).
The matching figures for GOLPH3 (UniProt Q9H4A6): -0.035 (inactive), 0.06 (inactive), 0.04 (inactive), -0.077 (inactive) and -0.021 (inactive).
On to FUCA1 (UniProt P04066), for which the log2 fold change in assay [1] was -0.001 (inactive); in assay [2], 0.058 (inactive); in assay [3] it was 0.03 (inactive); in assay [4] it was 0.018 (inactive); in assay [5], 0.053 (inactive).
The matching figures for FANCI (UniProt Q9NVI1): -0.071 (inactive), 0.028 (inactive), 0.109 (inactive), -0.008 (inactive) and -0.037 (inactive).
The matching figures for FBXO3 (UniProt Q9UK99): 0.006 (inactive), -0.03 (inactive), 0.033 (inactive), 0.055 (inactive) and 0.127 (inactive).
The matching figures for GTF3A (UniProt Q92664): 0.002 (inactive), -0.001 (inactive), 0.08 (inactive), -0.072 (inactive) and -0.071 (inactive).
In the case of GYS1 (UniProt P13807), the log2 fold change was 0.007 (inactive) in assay [1]; -0.13 (inactive) in assay [2]; -0.02 (inactive) in assay [3]; 0.023 (inactive) in assay [4]; 0.054 (inactive) in assay [5].
The matching figures for FLNA (UniProt P21333): -0.11 (inactive), 0.016 (inactive), 0.049 (inactive), 0.019 (inactive) and -0.008 (inactive).
The matching figures for GGA2 (UniProt Q9UJY4): -0.023 (inactive), 0.014 (inactive), -0.035 (inactive), 0.041 (inactive) and -0.047 (inactive).
The matching figures for IFI30 (UniProt P13284): -0.066 (inactive), 0.01 (inactive), -0.06 (inactive), 0.004 (inactive) and 0.048 (inactive).
As for HSPA2 (UniProt P54652), the log2 fold change in assay [1] was 0.003 (inactive).
For the target FUNDC1 (UniProt Q8IVP5), the log2 fold change in assay [1] is 0.052 (inactive).
Take GOPC (UniProt Q9HD26): the log2 fold change in assay [1] was -0.315 (inactive); in assay [2], -0.016 (inactive); in assay [3], 0.018 (inactive); in assay [4] it was 0.169 (inactive); in assay [5], -0.054 (inactive).
The matching figures for FERMT3 (UniProt Q86UX7): -0.026 (inactive), 0.066 (inactive), 0.053 (inactive), -0.018 (inactive) and -0.019 (inactive).
The matching figures for HDAC7 isoform 5 (UniProt Q8WUI4): -0.008 (inactive), 0.039 (inactive), -0.004 (inactive), -0.026 (inactive) and -0.003 (inactive).
The matching figures for HDHD2 (UniProt Q9H0R4): -0.044 (inactive), 0.006 (inactive), -0.003 (inactive), 0.03 (inactive) and -0.031 (inactive).
With GTF2H3 (UniProt Q13889), the log2 fold change was 0.062 (inactive) in assay [1]; 0.065 (inactive) in assay [2]; 0.099 (inactive) in assay [3]; 0.048 (inactive) in assay [4]; 0.017 (inactive) in assay [5].
As to IDH3A (UniProt P50213), the log2 fold change in assay [1] is -0.029 (inactive); in assay [2], 0.018 (inactive); in assay [3] it was 0.026 (inactive); in assay [4], -0.025 (inactive); in assay [5] it was -0.005 (inactive).
The matching figures for HIP1R (UniProt O75146): -0.038 (inactive), 0.061 (inactive), 0.1 (inactive), -0.031 (inactive) and -0.02 (inactive).
The matching figures for FAT2 (UniProt Q9NYQ8): -0.092 (inactive), 0.669 (active), 0.163 (inactive), -0.091 (inactive) and -0.218 (inactive).
The matching figures for FBXO6 (UniProt Q9NRD1): 0.013 (inactive), 0.087 (inactive), 0.041 (inactive), -0.041 (inactive) and -0.032 (inactive).
Consider HLTF (UniProt Q14527), for which the log2 fold change in assay [1] was 0.003 (inactive); in assay [2], 0.012 (inactive); in assay [3], 0.062 (inactive); in assay [4], 0 (inactive); in assay [5], -0.001 (inactive).
Turning to HBZ, A0A494C057, the log2 fold change in assay [1] is -0.047 (inactive).
GALNT4 (UniProt Q8N4A0): the log2 fold change in assay [1] was 0.007 (inactive); in assay [2] it was 0.062 (inactive); in assay [3] it was 0.109 (inactive); in assay [4], -0.033 (inactive); in assay [5], -0.002 (inactive).
For GATA1 (UniProt P15976), the log2 fold change in assay [1] was 0.061 (inactive); in assay [2], -0.014 (inactive); in assay [3], 0.064 (inactive); in assay [4], 0.117 (inactive); in assay [5], 0.029 (inactive).
